{
  "source": "PubChem BioAssay (EPA / NIEHS)",
  "key": {"[1]": {"assay": "CCTE_Shafer_MEA_dev_AB: CCTE's Alamar Blue Assay for Cytotoxicity in the Neural Network Formation Assay, Shafer Lab (AID 2284083);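 further: resazurin reduction fluorescence as viability of cultured neurons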", "summary_of_the_method": "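Rat cortical primary cultures, 1.5 x 10^5 cells/well on MEA; continuous compound exposure over 12 days of network development, re-dosed with full medium change DIV 5 and 9. Alamar Blue fluorescence; loss of signal = cytotoxicity vs DMSO baseline.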"}, "[2]": {"assay": "CCTE_Shafer_MEA_dev_mutual_information_norm: CCTE's Neural Network Formation Assay for Mutual Information Normalization, Shafer Lab (AID 2284091; active means hit-call score of the fitted dose curve at least 0.9, where 1 is the maximum; inactive means score below 0.9;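 on AC50: mutual information between electrodes summarised as area under curve across four recording days; potency is for a decrease in mutual information relative to DMSO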)", "summary_of_the_method": "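Neurons from rat cortex were seeded at 1.5 x 10^5 cells/well onto PEI-coated MEAs in a laminin drop, then exposed to compound from day 0 for twelve days. Network recordings on four days gave mutual information, summarised by AUC relative to DMSO.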"}, "[3]": {"assay": "CCTE_Shafer_MEA_dev_correlation_coefficient_mean: CCTE's Neural Network Formation Assay for Mean Correlation Coefficient, Shafer Lab (AID 2284093; active means hit-call score of the fitted dose curve at least 0.9, where 1 is the maximum; inactive means score below 0.9;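 on AC50: well mean pairwise spike train correlation integrated as AUC over recording days 5 to 12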)", "summary_of_the_method": "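Rat cortical cultures, 1.5 x 10^5 cells/well, dosed from day 0 for 12 days. Spontaneous spikes recorded DIV 5/7/9/12; electrode-pair correlation coefficients averaged, AUC taken. Fit in loss direction vs DMSO.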"}, "[4]": {"assay": "CCTE_Shafer_MEA_acute_AB: CCTE's Alamar Blue Assay for Cytotoxicity in the Neural Acute Assay, Shafer Lab (AID 2284069);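 further: active compounds lower the viability signal compared with DMSO wells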", "summary_of_the_method": "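Read-out: resazurin fluorescence (ex 544, em 590 nm) after CTB reagent at 1:6 dilution in fresh media. Cells: primary rat cortical neuron networks, DIV 13 or 15, chemically exposed on MEA plates; DMSO as negative control/baseline.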"}, "[5]": {"assay": "CCTE_Shafer_MEA_acute_LDH: CCTE's Lactate Dehydrogenase Assay for Cytotoxicity in the Neural Acute Assay, Shafer Lab (AID 2284086);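 further: active means LDH release rises above DMSO vehicle level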", "summary_of_the_method": "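LDH released during 40 min compound exposure of primary rat cortical cultures, quantified by absorbance at 490 nm in collected medium. Fitting direction positive versus DMSO vehicle.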"}, "[6]": {"assay": "CCTE_Shafer_MEA_dev_LDH: CCTE's Lactate Dehydrogenase Assay for Cytotoxicity in the Neural Network Formation Assay, Shafer Lab (AID 2284068)", "summary_of_the_method": "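Rat cortical primary neurons, MEA culture; dosing day 0–12, full medium plus compound exchange DIV 5, 9. Read-out: LDH enzyme activity, spectrophotometric. DMSO = negative control/baseline; signal loss → cytotoxicity.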"}},
  "note": "Records with an inconclusive call do not appear. Activity calls are given as the source filed them. How the source made its calls, unless noted: active means hit-call score of the fitted dose curve at least 0.9, where 1 is the maximum; inconclusive means response in the unintended direction; inactive means score below 0.9.",
  "data": [
    {"smiles": "OCC(O)CO", "values": [
      {"measurement": "outcome", "setting": "[1]", "result": "inactive"},
      {"measurement": "outcome", "setting": "[2]", "result": "inactive"},
      {"measurement": "outcome", "setting": "[3]", "result": "inactive"}
    ]},
    {"smiles": "CC(C)NCC(O)c1ccc(O)c(O)c1", "note": "(centres undefined)", "values": [
      {"measurement": "outcome", "setting": "[4]", "result": "inactive"},
      {"measurement": "outcome", "setting": "[5]", "result": "inactive"}
    ]},
    {"smiles": "COC(=O)[C@H]1[C@H]2C[C@@H]3c4[nH]c5cc(OC)ccc5c4CCN3C[C@H]2C[C@@H](OC(=O)c2cc(OC)c(OC)c(OC)c2)[C@@H]1OC", "values": [
      {"measurement": "AC50", "setting": "[6]", "result": "6.75 µM (active)"},
      {"measurement": "outcome", "setting": "[4]", "result": "inactive"},
      {"measurement": "AC50", "setting": "[1]", "result": "10 µM (active)"},
      {"measurement": "outcome", "setting": "[5]", "result": "inactive"},
      {"measurement": "AC50", "setting": "[2]", "result": "5.56 µM (active)"},
      {"measurement": "AC50", "setting": "[3]", "result": "10 µM (active)"}
    ]},
    {"smiles": "CC(N)=O", "values": [
      {"measurement": "outcome", "setting": "[5]", "result": "inactive"}
    ]},
    {"smiles": "C/C=C/c1ccc(OC)cc1", "values": [
      {"measurement": "outcome", "setting": "[4]", "result": "inactive"},
      {"measurement": "outcome", "setting": "[5]", "result": "inactive"}
    ]}
  ]
}
